# Values joined by “and” are separate entries in the source; they are usually repeats but may differ in a detail not shown here. Identical values can stand only once. Results filed as inconclusive are left out. Unmarked numbers belong to inactive results. Active and inactive are the calls of the source. Calls come from the whole dose curve; as a rule, active = well fitted cell-killing curve with a large enough effect; inconclusive = small, poorly fitted or top-dose-only effect; inactive = flat fitted curve, though single readings scatter.
# Test: Cell Viability - LYMP2-026 (AID 989); note: nearly all actives have a fitted effect of over 50% in size
# Settings: LYMP2-026 lymphoblastoid cell viability, qHTS; series mostly up to 92.2 µM; activity change, negative = cytotoxic: at the top concentration
# Source text: NIH Chemical Genomics Center [NCGC]
# NIH Molecular Libraries Screening Centers Network [MLSCN]
# National Institutes of Environmental Health Sciences [NIEHS]
# National Toxicology Program [NTP]
# We have developed a 1536-well cell-based assay for quantitative high throughput screening (qHTS) against a number of cell lines to determine in vitro cytotoxicity of small molecules. This particular assay uses a human lymphoblastoid cell line (LYMP2-026) purchased from Coriell Institute for Medical Research.
# NCGC Assay Protocol Summary:
# The CellTiter-Glo luminescent cell viability assay (Promega) is a homogeneous method to measure the number of viable cells in culture. The end point readout of this assay is based on quantitation of intracellular ATP, an indicator of metabolic activity, using the luciferase reaction. Luciferase catalyzes the oxidation of beetle Luciferin to oxyluciferin and light in the presence of ATP. The luminescent signal is proportional to amount of ATP present.
# Using the CellTiter-Glo luminescent cell viability assay, the amount of cellular ATP was measured in the lymphoblastoid cell line with complete culture medium following compound treatment for 24 hours. The assay was performed in opaque white Kalypsys 1536-well plates. In the screen, tetraoctylammonium bromide was used as positive control. Library compounds were measured for their ability to cause acute toxicity in the cell line, as reflected by a decrease in intracellular ATP levels, in a concentration-dependent manner. […] AC50 values were determined from concentration-response data modeled with the standard Hill equation.
# qHTS protocol for CellTiter Glo lymphoblastoid cellular assay
# [Step] [Parameter] [Value] [Description]
# 1. Reagent; 5 uL; 2500 lymphoblastoid cells/well
# 2. Time; 5 hr; 37 C incubation
# 4. Controls; 23 nL; Tetraoctylammonium bromide 6.4pM to 92 uM
# 5. Time; 24 hr; 37 C incubation
# 6. Reagent; 5 uL; CellTiter Glo reagent
# 7. Time; 30 min; Room Temperature
# 8. Detection; Luminescence; Viewlux plate reader
# Keywords: cell viability, cytotoxicity, lymphoblastoid cell line, luminescence, NTPHTS, NTPHTS_NCGC, NIEHS, DSSTox, MLSMR, MLSCN, NIH Roadmap, qHTS, NCGC
# % is set by controls: 0 for no effect and ±100 for the full control effect; potency is the fitted concentration of half-maximal effect.
Compound,"activity change, negative = cytotoxic [%]",Potency
S=C=S,4.43,
C[C@H]1CC[C@@H]2[C@@H](C)[C@H]3[C@H](C[C@H]4[C@@H]5CC=C6CC(O[C@@H]7O[C@H](CO)[C@H](O)[C@H](O[C@@H]8O[C@H](CO)[C@@H](O)[C@H](O)[C@H]8O)[C@H]7O[C@H]7O[C@@H](C)[C@H](O)[C@@H](O)[C@H]7O)CC[C@]6(C)[C@H]5CC[C@]34C)N2C1 (stereo partly specified),-49.3,
C=CCN=C=S,5.58,
CCOC(=O)c1ccccc1C(=O)OCC,,inactive
ClC(Cl)(Cl)Cl,,inactive
NNC(N)=O,0.609,
O=CC=O,-2.67,
Clc1ccccc1Cl,-2.03,
COc1ccc2c(c1OC)C(=O)OC2C1c2cc3c(cc2CCN1C)OCO3 (stereo unspecified),-1.74,
O=C1C=CC(=O)C=C1,-22.1,
CC(C)CCON=O,2.36,
[O]=[Cr](=[O])([OH])[O][Cr](=[O])(=[O])[OH],,15.8 µM (active) and 20 µM (active) and 12.6 µM (active)
C[C@]12CCC(=O)C[C@@H]1CC[C@@H]1[C@@H]2CC[C@]2(C)[C@@H](O)CC[C@@H]12,-15.3,
ClC=C(Cl)Cl,4.28,
O=C1C2CC=CCC2C(=O)N1SC(Cl)(Cl)Cl (stereo unspecified),,3.98 µM (active) and 6.31 µM (active)
O=[N+]([O-])c1ccc(F)c([N+](=O)[O-])c1,-16.4,

Compound,"activity change, negative = cytotoxic [%]",Potency
CC(C)Nc1ccc(Nc2ccccc2)cc1,,39.8 µM (active)
CCCCCl,-7.67,
ClCC1CO1 (stereo unspecified),-25,
C[C@H]1CCC[C@H](O)CCCCCc2cc(O)cc(O)c2C(=O)O1,9.61,
O=C(O)C(Cl)(Cl)Cl,,inactive
COC1=CC(=O)O[C@@H](/C=C/c2ccccc2)C1,10.4,
CCCCCCCCOC(=O)c1ccccc1C(=O)OCCCCCCCC,-3.71,
O=[N+]([O-])c1ccccc1,1.44,
[Cl-].[Cl-].[Hg+2],,20 µM (active)
O=C1CCO1,4.96,
O=Cc1ccco1,-2.83,
Oc1cc(Cl)c(Cl)cc1Cl,-10.7,
[O]=[Cd],0.769,
CC(C)(C)c1cc(O)ccc1O,-27,
O=C/C=C/c1ccccc1,,inactive

# From PubChem BioAssay (NCATS)
